# Screening data (PubChem BioAssay)
# AID504770: growth inhibitors of E. coli YBA685 in a screen for V. cholerae RctB (chromosome II replication) inhibitors. E. coli YBA685 rctB-dependent plasmid, OD600 growth, 3 h; active compounds read low. z-score (no concentration beside the values). actives 0.27% (n = 130,000); in the data active = z-score below about -2, passing the limit was not always enough
# PV pol inh: inhibitors of poliovirus RNA polymerase binding and polymerization | poliovirus polymerase elongation, fluorescence polarization; active compounds read low | P03300 | % elongation, % (compound at 16.7 µg/mL) | actives 0.66% (n = 150,000) | AID 588519; in the data active = % elongation below about 90%
# MenB inh: inhibitors of Mycobacterium tuberculosis MenB enzyme; P9WNP5; inhibition, % (no concentration beside the values); actives 0.43% (n = 100,000); AID 540299; MenB enzyme assay, absorbance read-out; in the data active = inhibition above about 21%, passing the limit was not always enough
# Target sequence (P9WNP5 whole entry, looked up): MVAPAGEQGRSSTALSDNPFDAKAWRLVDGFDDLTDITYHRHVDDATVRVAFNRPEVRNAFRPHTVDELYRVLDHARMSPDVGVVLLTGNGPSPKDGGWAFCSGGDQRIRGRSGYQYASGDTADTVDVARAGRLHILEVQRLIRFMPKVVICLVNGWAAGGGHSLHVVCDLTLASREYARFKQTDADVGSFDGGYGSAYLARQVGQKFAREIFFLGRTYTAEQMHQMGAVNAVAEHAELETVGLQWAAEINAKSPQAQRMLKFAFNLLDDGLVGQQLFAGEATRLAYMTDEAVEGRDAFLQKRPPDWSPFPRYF
# MbtI inh: inhibitors of Mycobacterium tuberculosis siderophore enzyme MbtI; P9WFX0; purified MbtI enzyme, fluorescence intensity read-out; inhibition, % (no concentration beside the values); actives 0.89% (n = 100,000); AID 493033; in the data active = inhibition mostly above about 56%, no sharp cut-off; inactive = mostly below about 77%
# An asterisk follows results filed as active; nt = no result given. Only some compounds are listed: those with a hit (about 1.4% of all), similar ones and a draw of the others.
SMILES,AID504770,PV pol inh,MenB inh,MbtI inh
CC1CN(Cn2nc(C(=O)O)c3ccccc32)CC(C)O1 (stereo not drawn),-0.75,100,-22,-5
c1ccc2[nH]c(SN3CCCCC3)nc2c1,0.1,100,-8,97*
Cc1ccc(C(=O)CSc2nnc(CSc3nc(C)cc(C)n3)n2C)cc1,-0.8,103,7,-11
O=c1c2ccccc2nnn1CSC(=S)N1CCCC1,1.1,107,-31,36
N#Cc1c(N(C(=O)/C=C/c2ccco2)C(=O)/C=C/c2ccco2)oc(-c2ccco2)c1-c1ccco1,0.85,89*,-16,4
CCCCCn1nc(C(=O)O)c2ccccc2c1=O,-0.75,97,-31,-3
CC(C)=CC[C@@H](O)C1=CC(=O)c2c(O)ccc(O)c2C1=O,nt,46*,nt,-22
CN(C)C(CNC(=O)c1ccccn1)c1ccco1 (stereo not drawn),-0.2,101,-43,39
CCCCCOc1ccc(C(=O)/C=C/C(=O)O)cc1,1.2,96,18,63*
CCC1=Nc2cc(C(=O)N3CCN(C(=O)c4ccco4)CC3)ccc2Sc2ccccc21,-0.55,103,-15,7
COc1cc(/C=N/NC(N)=O)cc(Br)c1OC,0.35,106,-8,4
COc1ccc(C2C3=C(CCCC3=O)OC3=C2C(=O)CCC3)cc1O,0.1,nt,nt,nt
Cc1ccccc1C(=O)NN1C(=O)c2ccccc2C1=O,-0.3,101,33*,-1
COC(=O)c1ccc(NC(C)=O)c(C(=O)OC)c1,-0.1,nt,nt,nt
CCC(=O)N1CCc2cc(Br)cc(S(=O)(=O)CCC(=O)N(C)c3ccc(OC)cc3OC)c21,-0.7,nt,nt,nt
CCc1ccc(NC(=O)/C=C/c2ccco2)cc1,-0.7,98,6,15
CN(C)C(=O)CSCc1c(Cl)cccc1Cl,0.4,34*,-9,4
C=CCN1C(=O)NC(=O)/C(=C\c2ccc(O)c(O)c2)C1=O,0.9,101,-50,20
C=CCN(CC=C)Cn1c(=S)oc2ccc(S(=O)(=O)Nc3ccc(OC)cc3)cc21,0.05,93,-23,85*
COc1cc2cc3c4c(cc(OC)c(OC)c4c2cc1OC)CCN3C,0,18*,1,nt
C=CCN=C1SC(C)C(=O)N1S(=O)(=O)c1ccccc1 (stereo not drawn),-0.4,100,-15,4
O=C(CSc1ccc2c(c1)OCCO2)Nc1ccccc1,-0.2,99,-9,0
CN1CCC(N(Cc2ccc3c(c2)OCO3)C(=O)c2cn(Cc3ccccc3)c3ccsc23)CC1,1.2,104,24*,0
O=C(CC(c1cccs1)N1Cc2ccccc2C1=O)NCc1ccc(CN2CCOCC2)o1 (stereo not drawn),-0.25,102,-2,-11
CSc1nc(C)[nH]c(=O)c1C#N,-1.1,nt,nt,nt
SMILES,AID504770,PV pol inh,MenB inh,MbtI inh
CCCOc1ccc(C(=O)O)cc1,-0.15,103,nt,-5
Cc1cccc(-c2nnc(C3CCN(S(=O)(=O)Cc4ccccc4)CC3)o2)c1,-0.5,98,-63,72*
Cn1c(=O)oc2cc(S(=O)(=O)Nc3ccc(O)cc3)ccc21,nt,107,nt,nt
O=C(CC(NCCc1ccccc1)C(=O)O)Nc1cccc(Cl)c1 (stereo not drawn),-0.9,nt,nt,nt
O=C(CSc1nnc(-c2ccc(Cl)cc2Cl)n1Cc1ccco1)c1ccc[nH]1,2.1,110,44*,18
CCC(Sc1nc2c(c(=O)[nH]1)CCC2)C(=O)Nc1cccc(OC)c1 (stereo not drawn),-1.1,102,5,96*
Nc1nc(NS(=O)(=O)c2ccccc2)ns1,-2.9*,nt,nt,nt
O=C1OC(c2ccccc2)=C/C1=C/c1ccccc1,1,nt,nt,nt
Cc1ccc(C(=O)CC(C(=O)O)N2CCN(C)CC2)cc1 (stereo not drawn),-1.3,104,31*,nt
O=C(NC1=NCCS1)c1cc2c(s1)CCC2,-2.4*,103,nt,2
O=C(Nc1cc(C(F)(F)F)cc(C(F)(F)F)c1)C(=S)N1CCCCC1,0.9,76*,1,nt
COc1ccc(CCN(C)c2nc(N)c3c(N)nc(SCC(=O)O)cc3c2C#N)cc1OC,-1.1,72*,-28,-110
Cc1nc(C)c(/C(O)=C/c2nc3cc(Cl)ccc3oc2=O)o1,1.4,102,6,3
CCOC(=O)c1ccc(NC(=O)CSc2nnc(CNC(=O)c3ccco3)n2-c2ccc(F)cc2)cc1,0.65,101,-8,-2
CN(C)C(=O)N1CCN(S(=O)(=O)c2ccccc2)CC1,1.4,101,37*,2
O=c1nc2ccccn2c2c1c(=O)[nH]c1ccccc12,0.1,102,62*,3
